This excerpt belongs to a sample that is enriched for hits.
HT1080 IDH1KD tx – qHTS for induction of synthetic lethality in tumor cells producing 2HG: qHTS for the HT-1080-IDH1KD cell line; HT-1080 IDH1 knockdown viability, ATP luminescence, 48 h; Potency, µM (series often up to 46.1 µM), without a hit: top-dose activity, negative = toxicity, most hits filed as cytotoxic; actives 2% (n = 360,000); AID 686971, 2013;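 further: potency means the concentration at half of the fitted maximal effect; 0% = DMSO wells and -100% = cell-free medium wells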
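Assay cells: HT-1080 with IDH1 knockdown, 750 per well, RPMI/5% FBS. Exposure: 48 h at 37 °C following 2 h pre-incubation. Read: CellTiter-Glo luminescence; fitted concentration-response, curve class assigned.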
HT1080-NT tox – qHTS for induction of synthetic lethality in tumor cells producing 2HG: qHTS for the HT-1080-NT fibrosarcoma cell line | HT-1080-NT fibrosarcoma viability, CellTiter-Glo ATP luminescence, 48 h | Potency, µM (titrated, usually from 46.1 µM), inactives show at the top dose activity, negative = less viability, usual class: cytotoxic | actives 1.6% (n = 360,000);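 further: NT is the 2HG producing partner of a matched IDH1 knockdown line; potency means the concentration at half of the fitted maximal effect; 0% = DMSO-treated cells and -100% = media-only wells without cells; nearly all actives have a fitted effect of over 55% in size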
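Compounds were tested in concentration-response format on HT-1080-NT cells for 48 hours at 37 degrees C. Cell viability came from CellTiter-Glo luminescence; curves were classified by r2, response magnitude and activity.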
IL-1B inflam inh – qHTS for Inhibitors of Inflammasome Signaling: IL-1-beta AlphaLISA Primary Screen. THP-1 LPS/ATP IL-1B secretion, AlphaLISA, 16 h; hits give low values. activity change, % at 57.5 µM. actives 4.7% (n = 360,000). AID 743279, 2014; in the data active means activity change below about -50%; inconclusive means mostly about -30% to -49%
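THP-1 cells pretreated 1 hr with compounds (up to 57.5 uM final), then stimulated with LPS (250 ng/mL final) plus ATP (1.25 mM final); secreted IL-1B measured by AlphaLISA after 16 hr, decreased signal indicating inhibition.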
12-LOX inh – Primary qHTS assay for inhibitors of human arachidonate 12S-lipoxygenase (ALOX12): Round 2; purified 12hLO, xylenol orange hydroperoxide absorbance; AID 1671190, 2021; Polyunsaturated fatty acid lipoxygenase ALOX12 (Homo sapiens), P18054; Potency, µM (highest dose often 108 µM), for the others: top-dose activity change, negative = inhibition, actives largely listed as inhibitors; actives 1.1% (n = 580,000); further: potency means the concentration at half of the fitted maximal effect
Target sequence (P18054 whole entry, looked up): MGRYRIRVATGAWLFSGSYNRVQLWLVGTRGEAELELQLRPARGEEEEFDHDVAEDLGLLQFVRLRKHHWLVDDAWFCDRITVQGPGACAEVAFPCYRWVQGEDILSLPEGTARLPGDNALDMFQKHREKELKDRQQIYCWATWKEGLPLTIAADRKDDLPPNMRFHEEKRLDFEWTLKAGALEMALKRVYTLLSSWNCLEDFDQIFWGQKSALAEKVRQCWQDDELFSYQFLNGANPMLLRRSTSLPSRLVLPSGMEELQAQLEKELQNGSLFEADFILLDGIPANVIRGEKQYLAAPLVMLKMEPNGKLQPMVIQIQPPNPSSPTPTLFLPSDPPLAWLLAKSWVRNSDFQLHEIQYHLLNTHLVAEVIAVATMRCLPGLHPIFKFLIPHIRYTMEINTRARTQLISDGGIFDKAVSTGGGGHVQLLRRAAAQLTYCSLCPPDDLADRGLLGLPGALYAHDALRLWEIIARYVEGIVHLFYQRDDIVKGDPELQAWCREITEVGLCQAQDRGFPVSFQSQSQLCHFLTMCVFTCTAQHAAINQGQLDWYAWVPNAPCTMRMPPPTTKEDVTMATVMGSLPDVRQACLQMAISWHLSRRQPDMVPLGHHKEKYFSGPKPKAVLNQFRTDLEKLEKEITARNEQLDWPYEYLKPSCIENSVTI
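Purified human 12hLO (150 nM final) in 25 mM Hepes, 0.01% Triton X-100, pH 7.0 was preincubated 15 min at room temperature with compound. Then 40 uM arachidonic acid was added, 30 min. Hydroperoxide was read by Fe-XO absorbance ratio 573/405 nm.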
TDP1 cell CPT – qHTS for Inhibitors of human tyrosyl-DNA phosphodiesterase 1 (TDP1): qHTS in cells in presence of CPT. chicken DT40 Tdp1-/-;hTDP1 cells + 20 nM CPT, ATP luminescence, 48 h. Potency, µM (series often up to 46.2 µM), for inactives: top-dose activity change, negative = growth inhibition, actives largely listed as inhibitors. actives 12% (n = 420,000). AID 686979, 2013; further: potency means the concentration at half of the fitted maximal effect; nearly all actives have a fitted effect of over 55% in size
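Chicken DT40 Tdp1-/- cells complemented with human TDP1, 400 cells/well, exposed to compounds plus 20 nM camptothecin for at least 48 h at 37 C; viability read as ATP content by CellTiter-Glo luminescence.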
TDP1 cell noCPT – qHTS for Inhibitors of human tyrosyl-DNA phosphodiesterase 1 (TDP1): qHTS in cells in absence of CPT | DT40 Tdp1-/- hTDP1 cells, no CPT, ATP luminescence, 48 h | Potency, µM (titrated, usually from 46.2 µM), for the others: top-dose activity change, negative = growth inhibition, most hits filed as inhibitors | actives 15% (n = 420,000); further: potency means the concentration at half of the fitted maximal effect; nearly all actives have a fitted effect of over 55% in size
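Compound effects on proliferation are scored in DT40 Tdp1-/-;hTDP1 cells in the absence of CPT. ATP levels (CellTiter-Glo luminescence) are recorded after a ≥48 hr, 37 °C incubation.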
The depositor's hits bear a star; ? = inconclusive; nt = no result shown; [ ] = another dose, or the depositor's remark. Unless noted, the call rests on the fitted dose curve; in most records, active means well fitted curve in the direction sought with a large enough effect; inconclusive means small, poorly fitted or top-dose-only effect, or another doubt; inactive means no such curve, though single readings can be large; an effect the other way counts as inactive or inconclusive. Unless noted, on the % scale 0 is the no-effect control and ±100 the full control effect.

SMILES | HT1080 IDH1KD tx | HT1080-NT tox | IL-1B inflam inh | 12-LOX inh | TDP1 cell CPT | TDP1 cell noCPT
Cc1nnc(N2CCCC(C(=O)NCc3cccc(F)c3)C2)c2nn(-c3ccccc3)c(C)c12 (stereo not given) | -15% | -4% | ? | -25% | ? | 13µM*
CCNC(=O)NC1c2ccccc2CSc2ccccc21 (stereo not given) | -19% | -9% | 8 | 427% | 4% | ?
CCOc1ccccc1N1CCN(C(=O)c2cn(CC3CCCCC3)nn2)CC1 | 9% | 2% | 4 | 15% | ? | ?
CCOc1ccc2nc(N(Cc3cccnc3)C(=O)c3ccc4c(c3)OCCO4)sc2c1 | nt | nt | nt | -12% | ? | 21µM*
c1nc(NC2CC2)c2cc(-c3ccoc3)ccc2n1 | nt | nt | nt | ? | ? | -25%
O=C(Oc1cccc2cccnc12)c1ccc(Br)o1 | 13% | 18% | 13 | 0% | -10% | -18%
O=C(COC(=O)/C=C/c1ccc2c(c1)OCO2)NCc1ccc(F)cc1 | ? | ? | 24 | 7% | 23µM* | 21µM*
Cc1ccccc1S(=O)Cc1ccc(C(=O)NC2CCCCCC2)o1 (stereo not given) | nt | nt | nt | ? | 18µM* | ?
Cc1cccn2c(=O)c3cc(S(=O)(=O)c4ccc(F)cc4)c(=N)n(Cc4ccco4)c3nc12 | 23µM* | ? | -80* | 10% | ? | ?
CC(=O)Nc1ccc2nc(SCC(=O)NCCOc3ccccc3)sc2c1 | -1% | 2% | 10 | 2% | 15µM* | 15µM*
Cc1ccc(C2CCCN2C(=O)CSc2nnnn2C2CC2)cc1 (stereo not given) | nt | nt | nt | 8% | nt | nt
CC(=O)c1c[nH]c(C(=O)NCC2CCCO2)c1 (stereo not given) | 0% | 0% | -6 | -20% | -2% | -4%
Cc1ccc(C(=O)Nc2cnn(-c3ccc(C(=O)NCc4nc(-c5ccccc5)n[nH]4)cc3)c2)c(C)c1 | nt | nt | nt | 3% | 0.92µM* | 1.8µM*
Cc1ccc(NC2=C(Cl)C(=O)OC2OC(=O)c2ccco2)cc1 (stereo not given) | 10µM* | ? | -13 | ? | ? | 16µM*
CCCOc1c(OC)cccc1C1CC(=O)Nc2c1c(C)nn2-c1ccc(=O)[nH]n1 (stereo not given) | nt | nt | nt | 7% | nt | nt
COc1ccc(Nc2ccc(S(=O)(=O)N3CCCCC3)cc2[N+](=O)[O-])cc1Cl | -9% | -1% | -14 | -3% | ? | ?
CC(=O)c1c(C)[nH]c(C(=O)COC(=O)c2ccc(C)s2)c1C | -1% | 0% | 20 | -8% | 12% | ?
COc1ccc(S(=O)(=O)Nc2ccc(NC(C)=O)cc2)cc1Cl | 2% | 1% | 13 | 6% | 7% | -3%
Cc1ccc(C)c(N2CCN(C(=O)C3CCC(CNS(=O)(=O)c4ccc(Br)s4)CC3)CC2)c1 (stereo not given) | nt | nt | nt | ? | 5.8µM* | 5.8µM*
COC[C@@H]1CN(C(=O)COc2ccccc2)C[C@H]1c1nc(C2CC2)no1 | nt | nt | nt | 42% | nt | nt
N#CC1(NC(=O)Cn2ncc(Cl)c(Cl)c2=O)CCCCC1 | 9.2µM* | 5.8µM* | -103* | 14% | 13µM* | 7.3µM*
CCN(CC)c1c([N+](=O)[O-])ncn1C | 12% | 10% | 15 | -9% | -6% | 0%
CC(OC(=O)c1c2c(nc3ccccc13)/C(=C\c1ccc3c(c1)OCO3)CCC2)C(=O)Nc1ccc(S(N)(=O)=O)cc1 (stereo not given) | ? | -9% | ? | nt | ? | 18µM*
COc1ccc(C23CC4CC(CC(C4)C2)C3)cc1C(=O)NCCN(C)C | ? | ? | -13 | ? | 21µM* | 8.2µM*
COc1cccc(/C=C(\C)C(=O)c2c(C)cc(C)[nH]c2=O)c1OC | 0% | 9% | -2 | nt | 3% | 11%
SMILES | HT1080 IDH1KD tx | HT1080-NT tox | IL-1B inflam inh | 12-LOX inh | TDP1 cell CPT | TDP1 cell noCPT
O=C(C=Cc1cccc(Cl)c1)c1ccccc1 | ? | ? | ? | -9% | 15µM* | 23µM*
CC1c2cc3c(cc2CCN1C(=O)c1ccc(C(F)(F)F)cc1)OCCCO3 (stereo not given) | -5% | -9% | -3 | 13% | ? | ?
CCOC(=O)C1CCCN(C(=O)c2cc3cc(F)ccc3[nH]2)C1 (stereo not given) | 3% | -4% | 29 | 363% | ? | ?
O=C(c1cccc(C(F)(F)F)c1)N1CCc2c([nH]c3ccccc23)C1C(F)(F)F (stereo not given) | ? | ? | -83* | ? | ? | ?
O=C(O)CCCC(=O)Nc1nc(-c2ccccc2)cs1 | 15% | 8% | 8 | 0% | 1% | -8%
O=C(Nc1ccc(-c2csc(Nc3cccc(C(F)(F)F)c3)n2)cc1)c1cc([N+](=O)[O-])cc(C(F)(F)F)c1 | -1% | 5% | 10 | 7% | 15µM* | 16µM*
COc1cccc(-c2cc(C3CCN(S(=O)(=O)c4ccc(F)cc4F)CC3)[nH]n2)c1 | nt | nt | nt | 11% | nt | nt
COc1ccc(NC(=O)c2ccc(NC(=O)CSc3nc(N)cc(=O)[nH]3)cc2)cc1 | -9% | -7% | -2 | -27% | ? | ?
COc1ccccc1C1NC(=O)NC(C)=C1C(=O)OCc1ccccc1 (stereo not given) | -10% | -10% | -16 | 0% | -19% | ?
O=C(N/N=C/C(Cl)=C/c1ccccc1)c1ccncc1 | 8% | -2% | -92* | -4% | 9.2µM* | 21µM*
CC1CCN(C(=O)CSc2c3c(nc4ccc(Cl)cc24)CCCC3)CC1 | nt | nt | nt | ? | 21µM* | 16µM*
COc1ccc(-c2nc3cc(NC(=O)COc4ccccc4Cl)ccc3o2)cc1 | nt | nt | nt | 2% | nt | nt

Screens: PubChem, National Center for Advancing Translational Sciences (NCATS)
